# Screening data: PubChem, National Center for Advancing Translational Sciences (NCATS)
# Sampled rows, rich in hits. Any-hit rate of the full collection: about 7.5%.
# NPC1 promoter act: activators of NPC1 promoter; Huh7 NPC1 promoter luciferase reporter, 24 h; Potency, µM (doses to about 9.22 µM), for inactives: top-dose activation, most hits filed as activators; 2.4% of 320,000 active; AID 485313; also: % of control where 0% means no effect; nearly all actives have a fitted effect of over 60% in size
#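 Stable NPC1-promoter luciferase Huh7 line; cpd (DMSO) 24 h, 37 °C, 5% CO2; Amplite luciferase reagent 10 min RT; luminescence readout. qHTS format.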
# KinaseGlo FLuc: blocks Kinase-Glo luciferase, a counter-screen artifact; Q27757; Kinase-Glo luciferase, ATP luminescence, 8 min; Potency, µM (top dose mostly 38.3 µM), inactives show top-dose activity change, negative = inhibition, usual class: inhibitors; 0.28% of 200,000 active; AID 1379; also: % is scaled to controls: 0 for no effect and ±100 for the full control effect; nearly all actives have a fitted effect of over 60% in size
#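 Compounds were added to a substrate mix at pH 7.2 (50 mM imidazole, 10 uM ATP, within the enzyme's linear range), followed by Kinase-Glo detection reagent; luminescence was measured after 8 minutes at ambient temperature.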
# ELG1 genotox: genotoxicity induction in ELG1-luciferase HEK293T cells. HEK293T ELG1-luciferase reporter, luminescence, 16 h. Potency, µM (highest dose often 46 µM), for the others: top-dose activity change, positive = activation, usual class: activators. 1.3% of 330,000 active; also: % of control where 0% means no effect; nearly all actives have a fitted effect of over 60% in size
#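 Screening used a luciferase reporter fused to human ELG1 in HEK293T cells. Luminescence was read on a CCD plate imager after 16 hr exposure and 30 min ONE-Glo incubation.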
# SMN2 splice enh: enhancers of SMN2 splice variant expression; HEK293 SMN2-luciferase splicing reporter, luminescence, 30-36 h; Potency, µM (series often up to 46.1 µM), without a hit: at the highest dose activity change, positive = activation, most hits filed as activators; AID 1458; 2.8% of 210,000 active; also: % of control where 0% means no effect; nearly all actives have a fitted effect of over 55% in size
#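 HEK293 cells carry an SMN2 […]–luciferase reporter in which exon 7 inclusion puts luciferase in frame. Cells were plated 10-12 h before compound addition, then incubated 30-36 h at 37C. ONE-Glo luminescence was read; sodium butyrate at 4.5 mM final served as control.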
# Rab9 promoter act: activators of Rab9 promoter | Huh7 Rab9 promoter-luciferase reporter, luminescence, 24 h | Potency, µM (highest dose often 9.22 µM), for the others: at the highest dose activation, negative = inhibition, hits mostly activators | 2.8% of 320,000 active; also: % of control where 0% means no effect; nearly all actives have a fitted effect of over 60% in size
#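 Huh7 cells stably carrying Rab9 promoter–luciferase reporter, plated 1500 cells/well, compound added after 2 h and incubated 24 h at 37 °C; luciferase luminescence then read after 10 min with detection reagent.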
# FLuc modulator: counter-screen for miR-21 project: firefly luciferase inhibitors or activators; P08659; purified FLuc, Km substrates, luminescence inhibition; Potency, µM (titrated, usually from 57.5 µM), inactives show top-dose activity change, negative = inhibition, actives largely listed as inhibitors; 6.9% of 360,000 active;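 also: plate controls were vehicle for no effect and reference inhibitor for full effect; nearly all actives have a fitted effect of over 55% in size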
# Target sequence (P08659 whole entry, looked up): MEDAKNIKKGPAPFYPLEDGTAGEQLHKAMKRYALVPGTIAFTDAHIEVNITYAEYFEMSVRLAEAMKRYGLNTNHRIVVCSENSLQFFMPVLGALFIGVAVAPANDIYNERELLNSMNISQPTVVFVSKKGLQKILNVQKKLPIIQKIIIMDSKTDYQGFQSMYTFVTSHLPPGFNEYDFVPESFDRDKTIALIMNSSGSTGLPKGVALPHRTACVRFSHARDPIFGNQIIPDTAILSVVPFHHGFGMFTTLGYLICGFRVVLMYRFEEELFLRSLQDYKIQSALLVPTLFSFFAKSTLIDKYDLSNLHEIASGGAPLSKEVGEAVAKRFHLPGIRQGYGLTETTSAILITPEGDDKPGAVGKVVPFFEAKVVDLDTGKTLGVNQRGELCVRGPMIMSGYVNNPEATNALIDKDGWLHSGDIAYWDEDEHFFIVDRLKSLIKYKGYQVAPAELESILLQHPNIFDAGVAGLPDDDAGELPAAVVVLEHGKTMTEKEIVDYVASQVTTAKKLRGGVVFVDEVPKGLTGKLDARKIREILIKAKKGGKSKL
#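 Biochemical qHTS of compounds, final roughly 60 µM downward over six points, against 10 nM purified firefly luciferase using Km concentrations of substrates (10 uM D-luciferin, 10 uM ATP) in Tris acetate pH 7.5 buffer; luminescence output.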
# Active calls of the source: *; ? = inconclusive; . = not tested or not shown; ! = a repeat was not active; [ ] = dose if it differs, or a comment. Calls follow the shape of the dose curve; as a rule, active = well fitted curve in the direction sought with a large enough effect; inconclusive = small, poorly fitted or top-dose-only effect, or another doubt; inactive = no such curve, though single readings can be large; an effect the other way counts as inactive or inconclusive. Potency is read from the fitted curve at half-maximal effect.
SMILES,NPC1 promoter act,KinaseGlo FLuc,ELG1 genotox,SMN2 splice enh,Rab9 promoter act,FLuc modulator
CCc1ccc(CNC(=O)C2CCN(C(=O)N3CC(CC)Oc4ccc(C)cc43)CC2)cc1 (stereo unspecified),.,.,.,.,.,1%
CCOC(=O)c1nnn(C(CC)C(=O)Nc2c(C)cccc2C)c1C(=O)OCC (stereo unspecified),.,.,.,-3%,.,4%
COc1ccc(-c2csc(NC(=O)c3ccccc3Br)c2C(=O)O)cc1,-4%,.,-3%,.,-5%,?
CCOC(=O)/C(C#N)=C/c1cc(C)n(-c2ccc(C)cc2)c1C,2.8µM*,2%,1.8µM*,-7%,1µM*,2.4µM*
CCOC(=O)c1c(C)oc2c1c1c(c3ccccc32)OCN(Cc2cccnc2)C1,3%,-3%,15µM*,-73%,5%,27µM*
COc1cc(/C=C2\COC/C(=C\c3ccc(O)c(OC)c3)C2=O)ccc1O,-11%,.,-17%,.,-43%,17µM*
Cc1nn(Cc2c(F)c(F)c(F)c(F)c2F)c(C)c1NC(=O)c1cccc(COc2ccc(Cl)cc2)c1,?,-3%,13%,18µM*,?,12µM*
O=C(O)c1cc(-c2ccc(/C=C3/SC(=S)N(Cc4ccccc4)C3=O)o2)ccc1Cl,23%,1%,-8%,19%,28%,?
CCN1CCN(C(=O)c2cc3c(s2)-c2c(C)cccc2OC3)CC1,?,.,?,.,4µM*,11µM*
CCOC(=O)C(CC(=O)c1ccccc1)CC(=O)c1ccccc1,?,.,17%,.,23%,13µM*
O=C(Nc1nc2ccccc2[nH]1)c1ccc(Cl)cc1,0.32µM*,.,?,.,0.32µM*,0.43µM*
CNc1ccccc(C(=O)/C=C/c2ccccc2OC)c1=O,1%,-5%,-5%,-24%,2%,21µM*
CC(=O)c1cccc(NC(=O)c2sc3nc4n(c(=O)c3c2C)CCCCC4)c1,-3%,.,-6%,.,-4%,-17%
N#C/C(=N\Nc1ccc(F)cc1)C(=O)C1CC1,8%,.,-2%,.,2%,-13%
CCC(C)NC(=O)c1cc2cc3ccc(OC)cc3nc2s1 (stereo unspecified),0.56µM*,-8%,?,13µM*,0.35µM*,3µM*
CCCc1cc(C(=O)Nc2cc(Cl)ccc2O)no1,?,.,16µM*,.,?,11µM*
COc1ccc(C(=O)N/C(N)=N/c2nc3ccccc3o2)cc1,23%,-4%,3%,-23%,20%,-8%
N/C(=N\N=C/c1ccc(F)cc1)N/N=C\c1ccc(F)cc1,-1%,.,5%,.,-3%,6µM*
COc1ccc(N2CCN(C(CNC(=O)c3c(F)cccc3F)c3ccc4c(c3)OCO4)CC2)cc1 (stereo unspecified),.,.,.,.,.,2%
CCOc1ccccc1Nc1ncnc2c1cnn2-c1ccccc1,-1%,2%,-5%,-6%,0%,-13%
CCOc1ccccc1CNC(=O)Cn1c(-c2ccccc2)cc(C(C)=O)c1C,.,.,.,-3%,.,-12%
CCc1ccc(NC(=O)CSc2nc(CSc3ccc(C)cc3)cc(=O)[nH]2)cc1,-6%,.,6%,.,-3%,19µM*
Cc1ccc(C(=O)N2CCC(C)CC2)cc1NC(=O)c1nsc2ccccc12,.,.,.,.,.,-21%
CN(C)CCNC(=O)C(=O)C1C(=O)Nc2ccccc21 (stereo unspecified),0%,-2%,-2%,3%,9%,0%
COc1ccc(CCNC(=O)Cn2nc(C)n3c(cc4occc43)c2=O)cc1OC,.,.,.,6%,.,-6%
SMILES,NPC1 promoter act,KinaseGlo FLuc,ELG1 genotox,SMN2 splice enh,Rab9 promoter act,FLuc modulator
COc1ccc(NCc2nnc(-c3ccccc3)o2)cc1,2%,.,6%,.,3%,3%
CCN(CC)CCNc1ncnc2c1[nH]c1ccc(OC)cc12,0%,-6%,-1%,-15%,-10%,8%
Cc1sc(NC(=O)C2=COCCO2)c(C(N)=O)c1C,14%,.,28%,.,22%,17µM*
Cc1cc(C)n(CCc2nc3c4ccccc4nc(N4CCN(c5ccccc5)CC4)n3n2)n1,.,.,.,-9%,.,-7%
Cc1ccsc1/C=N/NC(=O)c1c[nH]c2ccccc12,4.5µM*,-3%,?,?,2.5µM*,12µM*
CCOc1ccc(NS(=O)(=O)c2ccc(C(=O)N(C)C)s2)cc1,.,.,.,.,.,1%
Cc1sc2nc(-c3ccccn3)[nH]c(=O)c2c1-c1ccccc1,24%,-14%,?,52%,28%,11µM*
CCC(=O)Nc1ccccc1C(=O)OCC(=O)c1ccc2ccccc2c1,10%,-4%,-5%,-11%,15%,15µM*
CN(Cc1ccccc1)c1nnc(NC(=O)Nc2cccc(Br)c2)s1,.,.,.,.,.,-13%
Cc1ccc(OCC(=O)Nc2cccc(OCc3cc(=O)n4cccc(C)c4n3)c2)cc1C,.,.,.,.,.,-12%
CCc1ccc(-c2nc(SCC(=O)N(CCOC)c3c(N)n(Cc4ccccc4)c(=O)[nH]c3=O)n[nH]2)cc1,0%,.,10%,.,13%,2.7µM*
O=C(NCc1ccco1)c1ccc2c(c1)C(=O)c1ccccc1-2,4%,0%,15µM*,-7%,16%,?
COc1ccc(N2CC(NC(=O)C3CC3)CC2=O)cc1 (stereo unspecified),.,.,.,.,.,0%
Cc1ccc(/C=N/Nc2cccc3cccnc23)c(O)c1,4µM*,.,?,.,?,1.5µM*
N#Cc1c(-n2ncnc2-c2ccccc2Cl)sc2c1CCCCC2,.,.,.,-6%,.,1.9µM*
COc1ccc(CCNC(=O)Cn2c(=O)nc(-c3ccccc3)c3ccccc32)cc1OC,.,.,.,.,.,-8%
N=c1cc(C2(O)CCCCC2)n2c(nc3ccccc32)s1,0.28µM*,9%,0.58µM*,-11%,0.28µM*,0.67µM*
Cc1noc(C(=O)Nc2ccc(Cl)cc2)c1Cl,-1%,.,0%,.,5%,0%
COC1=C/C(=C/c2c(N)n3cc(C)sc3nc2=O)C=CC1=O,2%,-1%,2%,-6%,0%,3.8µM*
Cc1ccc(NC(=O)c2ccc(CSc3ccccn3)cc2)c(O)c1,12%,.,0%,.,11%,24µM*
Cc1cc(C)c(-c2csc(NC(=O)C3=NN(c4ccccc4)C(=O)CC3)n2)c(C)c1,-11%,.,0%,.,-17%,1%
Cc1c(N=C/C=C/c2ccccc2)c(=O)n(-c2ccccc2)n1C,-3%,-2%,3%,-2%,10%,19µM*
CC(=O)c1sc(-c2ccc(Cl)cc2)cc1N,4%,.,?,.,13%,?
COc1ccc2oc(C(=O)NN3C(C)CCCC3C)c(C)c2c1 (stereo unspecified),-7%,2%,1%,13%,-4%,-2%
COC(=O)C(C)NC(=O)c1ccc(C(C)(C)C)cc1 (stereo unspecified),21%,-4%,17%,?,22%,19µM*
Cc1cc(C(=O)CN2CCN(CC(=O)Nc3ccc(F)cc3)CC2)c(C)n1C1CC1,0%,.,1%,.,-5%,.
Cc1ccc(/C=C(\C#N)C(=O)N2CCCC2)c(C)c1,-14%,-2%,?,12%,-6%,15µM*
